Data: PubChem BioAssay (Tox21)
Inconclusive results are not listed. Calls of active or inactive are those of the source. Unless noted, the call rests on the fitted dose curve; in most records, active means well fitted curve in the direction sought with a large enough effect in the repeat runs; inconclusive means weak or mixed curves; inactive means no such curve, though single readings can be large; an effect the other way counts as inactive or inconclusive. Positions of bridges follow the written chain, without caps; N, C: chain ends. Non-standard residues stand in square brackets, D forms with d. Residues, ends and D or L forms follow the SMILES beside them. *: point of attachment. X2 = CC[C@H](C)CCCCC(=O)*; Dab = NCC[C@H](N)C(=O)O

Tests used:
[1] = qHTS assay to identify small molecule antagonists of the glucocorticoid receptor (GR) signaling pathway - cell viability counter screen (AID 720693); further: nearly all actives have a fitted effect of over 55% in size
[2] = qHTS assay for identifying genotoxic compounds that show differential cytotoxicity against isogenic chicken DT40 cell lines with known DNA damage response pathways - Rev3 mutant cell line (AID 743014); further: nearly all actives have a fitted effect of over 55% in size; further: potency means the concentration at half of the fitted maximal effect
[3] = qHTS assay to identify small molecule antagonists of the androgen receptor (AR) signaling pathway - cell viability counter screen (AID 743033; further: nearly all actives have a fitted effect of over 45% in size)
[4] = qHTS assay to identify small molecule antagonists of the androgen receptor (AR) signaling pathway using the MDA cell line - cell viability counter screen (AID 743041; further: nearly all actives have a fitted effect of over 45% in size; further: potency means the concentration at half of the fitted maximal effect)
How it was run: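 Viability read by CellTiter-Fluor fluorescence in the same wells as the antagonist screen, added after 15.5 h of a 16 h, 37C exposure. Human breast carcinoma MDA-kb2 AR-luc cells, compounds co-dosed with agonist R1881.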

[5] = qHTS assay for identifying genotoxic compounds that show differential cytotoxicity against isogenic chicken DT40 cell lines with known DNA damage response pathways - Rad54/Ku70 mutant cell line (AID 743015); further: nearly all actives have a fitted effect of over 60% in size; further: potency means the concentration at half of the fitted maximal effect
[6] = biological target: Androgen receptor (Homo sapiens) (UniProt P10275); test: qHTS assay to identify small molecule antagonists of the androgen receptor (AR) signaling pathway (AID 743035; active means well fitted inhibition curve with a large enough effect in the signal ratio in the repeat runs, not every such curve was filed as active; the % refers to the signal ratio; further: potency means the concentration at half of the fitted maximal effect)
How it was run: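 Reporter HEK293 cells were exposed to compounds and R1881 overnight (16 h, 37C); beta-lactamase activity was then quantified by FRET fluorescence.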

[7] = biological target: Androgen receptor (Homo sapiens) (UniProt P10275); test: qHTS assay to identify small molecule agonists of the androgen receptor (AR) signaling pathway using the MDA cell line (AID 743040; further: nearly all actives have a fitted effect of over 20% in size; further: potency means the concentration at half of the fitted maximal effect)
How it was run: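 Luciferase agonist assay: 16 h compound exposure at 37C without CO2 in MDA-kb2 AR-luc cells, whose MMTV promoter responds to both AR and GR. Luminescence measured after 30 min room-temperature incubation with ONE-Glo.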

[8] = biological target: Androgen receptor (Homo sapiens) (UniProt P10275); test: qHTS assay to identify small molecule antagonists of the androgen receptor (AR) signaling pathway using the MDA cell line (AID 743042; further: nearly all actives have a fitted effect of over 55% in size)
How it was run: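 Antagonist mode: compounds plus R1881 agonist added to MDA-kb2 AR-luc cells, incubated 16 h at 37C. Luciferase reporter luminescence quantified, with multiplexed CellTiter-Fluor readout for cell viability.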

[9] = biological target: Androgen receptor (Homo sapiens) (UniProt P10275); test: qHTS assay to identify small molecule agonists of the androgen receptor (AR) signaling pathway (AID 743036; active means well fitted activation curve with a large enough effect in the signal ratio in the repeat runs, with a control signal flat, not every such curve was filed as active; the % refers to the signal ratio; further: potency means the concentration at half of the fitted maximal effect)
How it was run: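 Quantitative HTS of the Tox21 10K library in HEK293 cells bearing a stably integrated UAS-controlled beta-lactamase reporter. Compound exposure lasted 16 h at 37C. Reporter activity was detected by FRET substrate fluorescence after 2 h at room temperature.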

[10] = qHTS assay for identifying genotoxic compounds that show differential cytotoxicity against isogenic chicken DT40 cell lines with known DNA damage response pathways - wild type cell line (AID 743012); further: nearly all actives have a fitted effect of over 60% in size; further: potency means the concentration at half of the fitted maximal effect
How it was run: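 Viability of DNA repair-proficient chicken DT40 cells was assessed by CellTiter-Glo luminescence following 40 h compound exposure at 37 C/5% CO2.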

Measured: Potency

Sequence of Androgen receptor (Homo sapiens) (P10275 whole entry, looked up): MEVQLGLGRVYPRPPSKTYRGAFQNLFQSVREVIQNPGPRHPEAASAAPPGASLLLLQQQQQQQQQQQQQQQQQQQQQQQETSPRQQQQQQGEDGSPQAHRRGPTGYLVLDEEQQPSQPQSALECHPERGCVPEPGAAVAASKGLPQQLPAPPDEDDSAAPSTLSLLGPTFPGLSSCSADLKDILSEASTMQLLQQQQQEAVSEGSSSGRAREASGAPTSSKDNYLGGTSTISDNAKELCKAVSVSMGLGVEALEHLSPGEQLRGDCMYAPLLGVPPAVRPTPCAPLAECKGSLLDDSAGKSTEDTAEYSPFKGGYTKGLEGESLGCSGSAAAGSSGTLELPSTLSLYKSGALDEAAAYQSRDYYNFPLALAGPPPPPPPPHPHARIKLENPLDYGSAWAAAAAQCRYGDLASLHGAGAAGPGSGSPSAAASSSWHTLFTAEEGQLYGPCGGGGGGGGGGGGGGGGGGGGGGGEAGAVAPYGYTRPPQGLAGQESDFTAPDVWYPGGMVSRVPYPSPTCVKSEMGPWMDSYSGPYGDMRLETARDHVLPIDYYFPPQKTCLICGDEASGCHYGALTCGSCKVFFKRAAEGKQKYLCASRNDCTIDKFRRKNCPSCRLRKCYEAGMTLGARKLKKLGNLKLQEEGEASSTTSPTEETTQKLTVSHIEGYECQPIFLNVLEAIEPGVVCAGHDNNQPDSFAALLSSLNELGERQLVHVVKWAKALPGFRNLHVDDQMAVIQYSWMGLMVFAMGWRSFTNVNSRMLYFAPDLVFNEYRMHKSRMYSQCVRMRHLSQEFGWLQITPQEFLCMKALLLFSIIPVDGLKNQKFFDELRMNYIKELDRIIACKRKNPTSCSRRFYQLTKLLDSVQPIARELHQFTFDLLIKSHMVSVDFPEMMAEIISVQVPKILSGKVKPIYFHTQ

Cn1c(=O)c2c(ncn2CCOC(=O)C(C)(C)Oc2ccc(Cl)cc2)n(C)c1=O
inactive: [1] | [2] | [3] | [4]

[O]=[Bi][O]C(=O)[O][Bi]=[O]
inactive: [1] | [2] | [4]

C#C[C@]1(O)CC[C@H]2[C@@H]3CCC4=C(CCC(=O)C4)[C@H]3CC[C@@]21C
inactive: [1] | [2] | [3] | [4]

CCCCCCCCCCCCCCCCCCOP(=O)([O-])OC1CC[N+](C)(C)CC1
inactive: [1] | [2] | [3] | [4]
active: [5] 14600 nM

CC(C)(C)NC(=O)[C@H]1CC[C@H]2[C@@H]3CC=C4C=C(C(=O)O)CC[C@]4(C)[C@H]3CC[C@]12C
inactive: [1] | [2] | [3] | [6] | [7] | [4] | [8]

CC(C)CN(C[C@@H](O)[C@H](Cc1ccccc1)NC(=O)O[C@H]1CO[C@H]2OCC[C@H]21)S(=O)(=O)c1ccc(N)cc1
inactive: [1] | [2] | [3] | [4]
active: [5] 29800 nM

CC(NNC(=O)c1ccccc1)c1ccccc1 (stereo unspecified)
inactive: [1] | [2] | [5] | [3] | [9] | [7] | [4] | [8]

O=C(O)c1c(Cl)c(Cl)c(Cl)c(Cl)c1-c1c2cc(I)c(=O)c(I)c-2oc2c(I)c(O)c(I)cc12
inactive: [1] | [2] | [3] | [6] | [9] | [8]
active: [7] 13300 nM | [4] 24800 nM

CCC(=O)NCCC1CCc2ccc3c(c21)CCO3 (stereo unspecified)
inactive: [1] | [6] | [9] | [7] | [4] | [8]
active: [10] 26600 nM

COc1ccc(C(=O)Nc2ccccc2CCC2CCCCN2C)cc1 (stereo unspecified)
inactive: [1] | [2] | [5] | [4]

CCC(=O)OCC(=O)[C@@]1(OC(=O)CC)[C@H](C)C[C@H]2[C@H]3[C@H]([C@@H](O)C[C@@]21C)[C@@]1(C)C=CC(=O)C=C1C[C@H]3Cl
active: [9] 144 nM | [7] 40.3 nM
inactive: [1] | [2] | [3] | [6] | [4] | [8]

CC[C@H](C)CCCCC(=O)N[C@@H](CCN)C(=O)N[C@H](C(=O)N[C@@H](CCN)C(=O)N[C@H]1CCNC(=O)[C@@H]([C@H](C)O)NC(=O)[C@H](CCN)NC(=O)[C@H](CCN)NC(=O)[C@H](CC(C)C)NC(=O)[C@@H](CC(C)C)NC(=O)[C@H](CCN)NC1=O)[C@@H](C)O (X2-[Dab]T[Dab][Dab][Dab][dL]L[Dab][Dab][dT]; lactam 4-C)
inactive: [1] | [10] | [4]

CCN(CC)c1ccc(N=Nc2ccc(S(=O)(=O)N(C)C)cc2)c(S(=O)(=O)NCC[n+]2ccccc2)c1
inactive: [1] | [2] | [3] | [6] | [9] | [7] | [4] | [8]

CC(=O)OCC(=O)[C@@]12OC3(CCCC3)O[C@@H]1C[C@H]1[C@@H]3CCC4=CC(=O)C=C[C@]4(C)[C@@]3(F)[C@@H](O)C[C@@]12C
inactive: [1] | [2] | [4]

C=C1c2c(Cl)ccc(O)c2C(O)=C2C(=O)[C@]3(O)C(O)=C(C(N)=O)C(=O)[C@@H](N(C)C)[C@@H]3[C@@H](O)[C@H]12
inactive: [1] | [2] | [7] | [4] | [8]

CC(C)(C)NCC(O)CSc1nc(-c2ccc(C(N)=O)s2)cs1 (stereo unspecified)
inactive: [1] | [2] | [3] | [4]

O=C(OC1C[C@@H]2CC3C[C@H](C1)N2CC3=O)c1c[nH]c2ccccc12 (stereo partly specified)
active: [10] 26600 nM
inactive: [1] | [3] | [4]

CCOC(=O)O[C@]1(C(=O)COC(=O)CC)CC[C@H]2[C@@H]3CCC4=CC(=O)C=C[C@]4(C)[C@H]3[C@@H](O)C[C@@]21C
active: [6] 2040 nM | [7] 50.7 nM
inactive: [1] | [10] | [4] | [8]

CCCCCCCCCCCCCCCCCC[N+](C)(C)CCC[Si](OC)(OC)OC
active: [2] 18800 nM | [5] 10600 nM
inactive: [1] | [3] | [4]

C[C@@H]1CCC2[C@@H](C)[C@@H](O)O[C@@H]3O[C@@]4(C)CC[C@@H]1[C@@]23OO4 (stereo partly specified)
active: [10] 119 nM | [2] 133 nM | [5] 47.3 nM

CC(O)[C@H]1CC[C@H]2[C@@H]3CC[C@@H]4C[C@@H](O)CC[C@]4(C)[C@H]3CC[C@]12C (stereo partly specified)
inactive: [1] | [3] | [4]

C[C@@H]1C[C@H]2C3C[C@H](F)C4=CC(=O)C=CC4(C)[C@@]3(F)[C@@H](O)CC2(C)[C@@]1(O)C(=O)COC(=O)C(C)(C)C (stereo partly specified)
active: [9] 60.1 nM | [7] 4.7 nM
inactive: [1] | [3] | [6] | [4] | [8]

O=C(O)c1cc(N=Nc2ccc(O)c(C(=O)O)c2)ccc1O
inactive: [1] | [5] | [3] | [6] | [9] | [7] | [8]

NC(=O)OC[C@@H]1[C@H](NC(=O)/C(=N\OCC(=O)O)c2csc(N)n2)C(=O)N1S(=O)(=O)O
inactive: [1] | [5] | [3] | [4]

CC(C)c1nc(N(C)S(C)(=O)=O)nc(-c2ccc(F)cc2)c1/C=C/C(O)CC(O)CC(=O)O (stereo unspecified)
inactive: [1] | [3] | [4]

CC[C@@H](C(=O)[C@@H](C)[C@@H](O)[C@H](C)[C@@H]1O[C@@H]([C@@H](CC)C(=O)O)CC[C@@H]1C)[C@H]1O[C@]2(C=C[C@@H](O)[C@]3(CC[C@@](C)([C@H]4CC[C@](O)(CC)[C@H](C)O4)O3)O2)[C@H](C)C[C@@H]1C
active: [10] 1500 nM | [2] 944 nM | [5] 1190 nM

O=C(O)[C@H](CC(=O)N1C[C@H]2CCCC[C@H]2C1)Cc1ccccc1
inactive: [1] | [5] | [3] | [4]

O=C(O)c1cc2ccccc2c(Cc2c(O)c(C(=O)O)cc3ccccc23)c1O
inactive: [1] | [5] | [3] | [4]

c1ccc2cc(C3=NCCN3)ccc2c1
inactive: [1] | [3] | [4]
active: [5] 18800 nM

C[N+](C)(CCCCCC[N+](C)(C)C1c2ccccc2-c2ccccc21)C1c2ccccc2-c2ccccc21
inactive: [1] | [3] | [4]

CC(C)(CO)[C@@H](O)C(=O)NCCC(=O)NCCSSCCNC(=O)CCNC(=O)[C@H](O)C(C)(C)CO
inactive: [1] | [4]

C=Cc1c(C)c2cc3nc(cc4[nH]c(cc5nc(cc1[nH]2)C(C)=C5CCC(=O)OC)c(CCC(=O)O)c4C)[C@@]1(C)C3=CC=C(C(=O)OC)[C@H]1C(=O)OC
inactive: [1] | [3]

CC(C)CN(C[C@@H](O)[C@H](Cc1ccccc1)NC(=O)O[C@@H]1CCOC1)S(=O)(=O)c1ccc(N)cc1
active: [6] 26800 nM
inactive: [1] | [3] | [9] | [7] | [4] | [8]

NCCC[C@H](N)C(=O)O
inactive: [1] | [3] | [4]

O=C(CCCCCCCCCCCCC1CCCC1)Nc1ccc(S(=O)(=O)c2ccc(NC(=O)CCCCCCCCCCCCC3CCCC3)cc2)cc1
inactive: [1] | [5] | [3] | [4]

C=C[C@]1(C)C[C@@H](OC(=O)CO)[C@]2(C)[C@H](C)CC[C@]3(CCC(=O)[C@H]32)[C@@H](C)[C@@H]1O
inactive: [1] | [4]
